Screens deposited in PubChem BioAssay by National Center for Advancing Translational Sciences (NCATS).
Hits are enriched below; roughly 3.8% of the tested compounds scored in any of these assays.
ERK AVP inh: vasopressin-driven ERK pathway inhibition; 72,000 tested, 0.99% active; Potency, µM (highest dose often 57.5 µM), without a hit: at the top dose activity, negative = inhibition, usual class: inhibitors; AID 995; HEK293-V1b, vasopressin-stimulated pERK AlphaScreen; note: potency is the fitted concentration of half-maximal effect; % is set by controls: 0 for no effect and ±100 for the full control effect; nearly all actives have a fitted effect of over 55% in size
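V1b-HEK293 cells; cpd 30 min 37C; 25 nM vasopressin 5 min; lyse 10 min; AlphaScreen beads 5 hr RT. Normalized to DMSO basal and 25 nM vasopressin; AC50 by Hill fit.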
Ub-GFP proteasome: ubiquitin-GFP accumulation via proteasome inhibition; Potency, µM (top dose mostly 45.9 µM), for the others: top-dose activation (GFP accumulation), most hits filed as activators; Ubiquitin-GFP reporter cells, proteasome inhibition, GFP fluorescence; response scale: untreated = 0%, 10 µM MG-132 = 100%; 67,000 tested, under 10 active; AID 526; active = well fitted activation curve with a large enough effect, not every such curve was filed as active; inconclusive = small, poorly fitted or top-dose-only effect, or another doubt; inactive = no such curve, though single readings can be large or run the other way; note: potency is the fitted concentration of half-maximal effect
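Proteasome block read as GFP accumulation: ubiquitin(G76V)-GFP U2OS cells exposed to compound (2.9 nM–46 uM) for 4 hr at 37 C. Normalization used untreated cells as 0% and 10 uM MG-132 as 100%; concentration-response curves fitted.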
HEK293 cAMP ctrl: parental HEK293 cAMP activation (counter-screen). parental HEK293 CNG cAMP sensor, membrane potential fluorescence. Potency, µM (series often up to 57.1 µM), inactives show top-dose activation, hits mostly activators. 73,000 tested, 2.5% active. AID 938; note: potency is the fitted concentration of half-maximal effect; % of control where 0% means no effect; nearly all actives have a fitted effect of over 55% in size
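Parental HEK 293 cells stably expressing a modified CNG channel (no TSHR) report cAMP rise as membrane depolarization. Membrane potential dye with 100 uM RO 20-1724 was loaded for 60 min at room temperature, then compound added for 30 min; fluorescence read at 590 nm.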
TSHR agonist: TSH receptor (human) agonism | Potency, µM (series often up to 57.1 µM), for inactives: top-dose activation, hits mostly activators | HEK293-CNG-TSHR cells (CNG channel as cAMP sensor), membrane potential dye, cAMP | 73,000 tested, 0.48% active; active = well fitted activation curve with a large enough effect in the main read-out, with a control signal flat, not every such curve was filed as active; inconclusive = small, poorly fitted or top-dose-only effect, or a change in a side signal; inactive = no such curve, though single readings can be large or run the other way; % of control where 0% means no effect;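 note: the control signal comes from parental cells without the receptor; potency is the fitted concentration of half-maximal effect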
Target sequence (P16473 whole entry, looked up): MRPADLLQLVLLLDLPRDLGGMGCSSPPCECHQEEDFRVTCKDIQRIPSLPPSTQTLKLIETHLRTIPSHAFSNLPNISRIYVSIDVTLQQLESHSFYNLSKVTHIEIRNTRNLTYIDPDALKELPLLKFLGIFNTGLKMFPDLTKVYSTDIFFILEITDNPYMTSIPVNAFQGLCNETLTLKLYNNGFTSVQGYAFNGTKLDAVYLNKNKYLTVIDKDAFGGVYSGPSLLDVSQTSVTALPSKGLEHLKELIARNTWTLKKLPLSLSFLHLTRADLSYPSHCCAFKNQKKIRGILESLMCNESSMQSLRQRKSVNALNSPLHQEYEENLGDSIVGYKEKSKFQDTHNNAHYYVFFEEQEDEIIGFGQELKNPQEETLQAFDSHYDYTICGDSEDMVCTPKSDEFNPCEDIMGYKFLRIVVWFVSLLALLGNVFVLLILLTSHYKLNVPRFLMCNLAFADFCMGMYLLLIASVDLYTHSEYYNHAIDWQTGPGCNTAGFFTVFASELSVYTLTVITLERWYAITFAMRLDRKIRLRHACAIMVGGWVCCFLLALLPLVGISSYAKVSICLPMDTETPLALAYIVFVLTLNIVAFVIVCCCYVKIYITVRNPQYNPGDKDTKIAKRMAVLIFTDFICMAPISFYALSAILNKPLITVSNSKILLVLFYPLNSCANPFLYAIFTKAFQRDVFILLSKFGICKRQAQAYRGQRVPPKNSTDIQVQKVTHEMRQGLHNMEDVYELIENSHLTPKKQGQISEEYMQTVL
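HEK 293 cells stably expressing TSHR and a cAMP-gated CNG channel; parental CNG-only cells as counterscreen. Cells preloaded 60 min with membrane potential dye plus 100 uM RO 20-1724, then compound 30 min; fluorescence read at 590 nm.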
HBB splice mod: alters splicing of the hemoglobin beta chain; HBB splicing reporter cell assay, activation; EGFP reporter with mutant IVS2-654 intron; response scale: normalised to 500 nM splice-correcting PNA; Potency, µM (titrated, usually from 46.1 µM), inactives show top-dose activation, hits mostly activators; 65,000 tested, 0.06% active; note: potency is the fitted concentration of half-maximal effect; 0% is about no effect
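Compounds were applied for 2 days to HeLa EGFP-654 cells, 500/well in Optimem with 2% FCS. The reporter's EGFP is disrupted by mis-splicing of beta-globin intron IVS2-654. Readout: summed well GFP fluorescence from 488 nm laser scanning; reference was 500 nM antisense […] 654 PNA.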
Epigenetic mod: derepresses silenced GFP locus in mouse C127i cells | AID 597 | mouse C127i GFP locus derepression, cytometry, 30 h | 68,000 tested, 0.09% active | Potency, µM (series often up to 46.1 µM), inactives show at the top dose GFP derepression (activation); note: % of control where 0% means no effect
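Locus derepression in mouse mammary C127i cells whose integrated CMV-GFP reporter is normally silent; GFP expression after 30 h compound treatment was quantified by counting fluorescent cells.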
HEK293 cAMP cnt: TSHR-independent cAMP elevation, counter-screen; shares compounds with TSHR agonist; parental HEK293 CNG biosensor, cAMP membrane potential fluorescence; activity change, negative = inhibition, % at 32.9 µM; 150 tested, under 10 active; AID 953
* marks the source's active call; other numbers are inactive results; u = inconclusive; x = no result shown; [ ] = another dose, or the depositor's remark. Unless noted, calls come from the whole dose curve; as a rule, active = well fitted curve in the direction sought with a large enough effect; inconclusive = small, poorly fitted or top-dose-only effect, or another doubt; inactive = no such curve, though single readings can be large; an effect the other way counts as inactive or inconclusive.

SMILES	ERK AVP inh	Ub-GFP proteasome	HEK293 cAMP ctrl	TSHR agonist	HBB splice mod	Epigenetic mod	HEK293 cAMP cnt
COc1cccc(-c2nc(NCC3CCCO3)c3ccccc3n2)c1O (stereo not given)	x	x	x	x	x	-3.7%[20.6 µM]	x
CCOC(=O)N1CCN(S(=O)(=O)c2ccc(C)cc2)C1c1ccc(OC)cc1 (stereo not given)	u	-8.3%	u	u	-0.3%[9.22 µM]	-2.2%	x
CCOc1ccc(N(CC(=O)NC(C)(C)C)S(=O)(=O)c2c(C)noc2C)cc1	1.5%	5.9%	18.2%	12.3%	-0.1%	0.0%	6.9[25.6 µM]
CC(=O)c1c(O)c(C)c(O)c2c1OC1=CC(=O)[C@H](C(C)=O)C(=O)[C@]12C	x	4.9%	2.3%	2.5%	x	-2.3%[9.22 µM]	x
COc1cccc(-c2nc(NCc3cccnc3)c3ccccc3n2)c1	u	-3.3%	11.0%	31.6µM*	1.8%	0.0%[9.22 µM]	x
N#Cc1cccc(-c2nc(NCc3cccnc3)c3ccccc3n2)c1	u	1.3%	-11.4%	x	0.3%	-2.9%[9.22 µM]	x
CC(C)C[C@H](NC(=O)[C@@H](NC(=O)N[C@@H](Cc1ccccc1)C(=O)O)[C@H]1CCN=C(N)N1)C(=O)N[C@H](C=O)Cc1ccccc1	x	1.3%	4.1%	3.5%	x	7.0%[9.22 µM]	x
COc1cccc2cc(-c3nnc(SCC(=O)Nc4cc(C(F)(F)F)ccc4Cl)n3N)oc12	-10.1%	-2.4%	25.1µM*	u	-0.6%	-2.7%	x
CCOc1ccc(N(CC(=O)Nc2ccc(C)cc2)S(=O)(=O)c2c(C)noc2C)cc1	-15.9%	-17.0%	3.3%	2.7%	-0.3%	-1.9%	5.3[25.6 µM]
CC1(C)C(=O)CC[C@@]2(C)C1CC(O)[C@@]1(C)C3=CC(=O)OC(c4ccoc4)[C@]3(C)CCC21 (stereo not given in full)	-1.8%	x	x	x	x	x	x
O=C1CCCCC1Sc1nnc(Cc2cccs2)n1CCc1ccccc1 (stereo not given)	-8.8%	-1.8%	10µM*	u	-0.2%[57.5 µM]	0.5%	x
O=C(Nc1ccc(N2CCOCC2)cc1)C1CC1	-20.7%	-3.1%	2.7%	-2.5%	-1.7%	-3.2%	5.1[25.6 µM]
CCOc1ccc(N(CC(=O)NCc2cccs2)S(=O)(=O)c2c(C)noc2C)cc1	-8.4%	-4.4%	6.4%	31.6µM*	-0.7%	1.5%	9.5
O=C(O)c1cc(S(=O)(=O)Nc2ccc(O)cc2)ccc1Cl	x	x	11.1%	8.0%	x	x	x
Cc1nc(NC2CCCCC2)c2nc(-c3ccccc3)n(CCN3CCCC3)c2n1	u	-1.4%	u	u	-0.6%	x	x
CCCC/C=C/C(NC(=O)C(C)(C)C)c1ccccc1 (stereo not given)	6.8%	x	25.1µM*	u	3.2%	x	x
O=C(c1cc2ccccc2cc1OCC(O)CN1CCCCC1)N1CCCCC1 (stereo not given)	3.3%	2.9%	u	u	0.2%	x	x
C/C(Cl)=C\Cn1c(N2CCCC2)nc2c1c(=O)[nH]c(=O)n2C	25.1µM*	3.8%	0.7%	0.8%	3.5%	-5.2%	x
CCCn1c(-c2ccc(F)cc2)nc2c(NC(C)CN(C)C)nc(C)nc21 (stereo not given)	-0.4%	5.1%	u	u	0.4%	x	x
COc1ccc(F)cc1S(=O)(=O)n1cc(C)nc1-c1ccccc1	-5.2%	-1.8%	3.8%	6.9%	-0.8%	-1.7%	-53.5[25.6 µM]
NC(=O)c1nsc(C(=O)N(CC(=O)NCc2ccc3c(c2)OCO3)C2CCCC2)c1N	-19.0%	11.4%	12.8%	12.6µM*	x	-1.7%	7.5
CC1CCc2c(sc3ncn4c(SCC(=O)NCc5ccco5)nnc4c23)C1 (stereo not given)	4.3%	-1.9%	25.1µM*	u	-0.4%[57.5 µM]	4.0%	x
Cc1ccccc1N1CCN(c2ncnc3c2cnn3Cc2ccc(Cl)cc2)CC1	5.7%	3.6%	18.2%	x	5.1%	3.2%	u
O=C1C2Cc3c([nH]c4ccccc34)C(c3ccccc3)N2C(=O)C2Cc3c([nH]c4ccccc34)C(c3ccccc3)N12 (stereo not given)	31.5%[11.5 µM]	x	-4.9%[11.4 µM]	-17.8%[11.4 µM]	3.0%[9.22 µM]	x	x
